Data on 27 compounds can be found in PubChem BioAssay (Tox21).

Molecules are shown by their SMILES. Inconclusive results are not listed. Where a call stands in place of a potency, no number is given. Values without a mark were called inactive. Calls of active or inactive are those of the source. Calls come from the whole dose curve; as a rule, active = well fitted cell-killing curve with a large enough effect in the repeat runs; inconclusive = weak or mixed curves, or effect the other way; inactive = no such curve, though single readings can be large or run the other way.

The assay can be described thus: qHTS assay to identify small molecule antagonists of the glucocorticoid receptor (GR) signaling pathway - cell viability counter screen (AID 720693). Note: nearly all actives have a fitted effect of over 55% in size. Conditions: GR-bla HeLa viability, CellTiter-Glo luminescence, 18 h, with 5 nM dexamethasone present; series mostly up to 58.5 µM.
On to `COc1cc(C)c(Cc2cnc(N)nc2N)cc1OC`, for which the Potency entry was “inactive”.
Still for that read-out and setting: to `Sc1nc(S)nc(S)n1` belongs “inactive”; to `C=CC(O)CCCCC` (configuration not stated), “inactive”.
As to `COC(=O)/C=C/C(C)=C\C=C\C(C)=C\C=C\C=C(C)\C=C\C=C(C)\C=C\C(=O)O`, the Potency result is “inactive”.
Same read-out and setting: the result for `OCCOc1cccc(OCCO)c1` reads “inactive”; that for `CC(C)C/C=C(\C=O)c1ccccc1`, “inactive”.
Consider `COC(=O)Cc1cccc2ccccc12`, for which the Potency result was “inactive”.
With `COC=O`, the viability change, negative = cytotoxic is -0.963% [at 7.04 µM].
For the compound `Cc1c(N=C=O)cccc1N=C=O`, the Potency entry is “inactive”.
Take `CCCCCCCCCCCCSCCOCCO`: the Potency entry was “inactive”.
As to `Clc1ccccc1-c1nc(-c2ccncc2)no1`, the Potency result is “inactive”.
The same measure, in the same setting: the result for `Cc1nc(C)c(C)nc1C` reads “inactive”.
`O=C(OCCCCCOC(=O)c1ccccc1)c1ccccc1`: the Potency entry is “inactive”.
On to `O=c1c2ccccc2oc2ccccc12`, for which the Potency entry was “inactive”.
Take `CCCCCCCCCCCCCCCCCCCl`: the viability change, negative = cytotoxic was -4.59% [at 7.04 µM].
With `C=CC(C)(O)CC/C=C(/C)CCC=C(C)C` (configuration not stated), the Potency entry is “inactive”.
On the same count and under the same terms, to `O=P(c1ccccc1)(c1ccccc1)c1ccccc1` belongs “inactive”; to `CC/C=C\CCO`, “inactive”; to `CCc1c(C)[nH]c2c1C(=O)C(CN1CCOCC1)CC2` (configuration not stated), “inactive”.
Regarding `CCOC(=O)CC(O)(CC(=O)OCC)C(=O)OCC`, the Potency result is “inactive”.
Consider `C=C(C)C(=O)OCCCCCCCCCCOC(=O)C(=C)C`, for which the Potency entry is “inactive”.
Regarding `CCCc1ccc(OC)cc1`, the Potency entry is “inactive”.
Same read-out and setting: to `CC(Cc1ccccc1)(NC(=O)CN)c1ccccc1` (configuration not stated) belongs “inactive”.
Same read-out and setting: the result for `CC(C)NC(=O)c1ccccc1N` reads “inactive”.
The same measure, in the same setting: to `CCCCCCC/C=C/C=O` belongs “inactive”.
As to `CC/C=C/CCO`, the Potency entry was “inactive”.
On the same count and under the same terms, to `O=c1[nH]nc(-c2ccc([N+](=O)[O-])o2)o1` belongs “inactive”.
